Test results from the supplement of paper PMC8728848.
Only a selection was taken, and the strongest signals are over-represented in it overall.

Experiments:
Assay in all cases: glycan array binding signal (z-score within array); higher = stronger binding
Conditions in all cases: glycan notation: IUPAC condensed, linker removed
[1] = biological target: Fuc(a1-2)Gal(b1-3)GalNAc(b1-3)Gal(a1-4)Gal(b1-4)Glc
Outline: (§1)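 Negative Z-scores can be read as non-binding. The Z-score is calculated within each array and then averaged across arrays of one protein sequence at different concentrations or buffers and across linkers. Arrays, 3228 in all, were curated from the Consortium for Functional Glycomics database and kept only where the protein sequence was available.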

[2] = biological target: Fuc(a1-2)Gal(b1-3)GlcNAc(b1-3)GalNAc
Outline: as §1

[3] = biological target: Fuc(a1-2)Gal(b1-3)[Fuc(a1-4)]GlcNAc(b1-2)Man(a1-3)[Fuc(a1-2)Gal(b1-3)[Fuc(a1-4)]GlcNAc(b1-2)Man(a1-6)]Man(b1-4)GlcNAc(b1-4)[Fuc(a1-6)]GlcNAc(b1-4)[Fuc(a1-6)]GlcNAc
Outline: as §1

[4] = biological target: Fuc(a1-2)Gal(b1-4)[Fuc(a1-3)]GlcNAc(b1-2)Man(a1-3)[Fuc(a1-2)Gal(b1-4)[Fuc(a1-3)]GlcNAc(b1-2)Man(a1-6)]Man(b1-4)GlcNAc(b1-4)[Fuc(a1-6)]GlcNAc
Outline: as §1

[5] = biological target: Fuc(a1-2)[Gal(a1-4)]Gal(b1-4)GlcNAc
Outline: as §1

[6] = biological target: Fuc(a1-3)[Gal3S(b1-4)]GlcNAc
Outline: as §1

Fuc(a1-4)GlcNAc = biological target: Fuc(a1-4)GlcNAc
Outline: as §1

[7] = biological target: Gal(a1-3)Gal(b1-4)[Fuc(a1-3)]GlcNAc
Outline: as §1

Gal(a1-4)GlcNAc = biological target: Gal(a1-4)GlcNAc
Outline: as §1

Gal(b1-3)Gal = biological target: Gal(b1-3)Gal
Outline: as §1

Gal(b1-3)GlcNAc(b1-2)Man = biological target: Gal(b1-3)GlcNAc(b1-2)Man
Outline: as §1

[8] = biological target: Gal(b1-3)GlcNAc(b1-3)Gal(b1-4)[Fuc(a1-3)]GlcNAc
Outline: as §1

[9] = biological target: Gal(b1-3)GlcNAc(b1-3)Gal(b1-4)[Fuc(a1-3)]GlcNAc(b1-6)[Gal(b1-3)GlcNAc(b1-3)]Gal(b1-4)Glc
Outline: as §1

Gal(b1-4)Glc = biological target: Gal(b1-4)Glc
Outline: as §1

[10] = biological target: Gal(b1-4)GlcNAc(b1-3)Gal(b1-4)GlcNAc(b1-3)GalNAc
Outline: as §1

[11] = biological target: Gal(b1-4)GlcNAc(b1-3)GalNAc
Outline: as §1

Gal3S(b1-4)GlcNAc = biological target: Gal3S(b1-4)GlcNAc
Outline: as §1

[12] = biological target: Gal3S(b1-4)[Fuc(a1-3)]GlcNAc
Outline: as §1

GalNAc(a1-3)Gal = biological target: GalNAc(a1-3)Gal
Outline: as §1

GalNAc(b1-3)GalNAc = biological target: GalNAc(b1-3)GalNAc
Outline: as §1

GalNAc(b1-3)GlcNAc = biological target: GalNAc(b1-3)GlcNAc
Outline: as §1

[13] = biological target: GalNAc3S(b1-4)[Fuc(a1-3)]GlcNAc
Outline: as §1

[14] = biological target: GlcNAc(a1-4)Gal(b1-3)GlcNAc
Outline: as §1

[15] = biological target: GlcNAc(b1-3)Gal(b1-3)GalNAc
Outline: as §1

GlcNAc(b1-3)Gal(b1-4)Glc = biological target: GlcNAc(b1-3)Gal(b1-4)Glc
Outline: as §1

[16] = biological target: GlcNAc(b1-3)Gal(b1-4)GlcNAc(b1-2)Man(a1-3)[GlcNAc(b1-3)Gal(b1-4)GlcNAc(b1-2)Man(a1-6)]Man(b1-4)GlcNAc(b1-4)[Fuc(a1-6)]GlcNAc
Outline: as §1

[17] = biological target: GlcNAc(b1-3)Gal(b1-4)GlcNAc(b1-3)Gal(b1-4)GlcNAc(b1-2)Man(a1-3)[GlcNAc(b1-3)Gal(b1-4)GlcNAc(b1-3)Gal(b1-4)GlcNAc(b1-2)Man(a1-6)]Man(b1-4)GlcNAc(b1-4)[Fuc(a1-6)]GlcNAc
Outline: as §1

[18] = biological target: GlcNAc(b1-3)Gal(b1-4)GlcNAc(b1-3)Gal(b1-4)GlcNAc(b1-2)[GlcNAc(b1-3)Gal(b1-4)GlcNAc(b1-3)Gal(b1-4)GlcNAc(b1-6)]Man(a1-6)[GlcNAc(b1-3)Gal(b1-4)GlcNAc(b1-3)Gal(b1-4)GlcNAc(b1-2)Man(a1-3)]Man(b1-4)GlcNAc(b1-4)[Fuc(a1-6)]GlcNAc
Outline: as §1

[19] = biological target: GlcNAc(b1-3)Gal(b1-4)GlcNAc(b1-3)Gal(b1-4)GlcNAc(b1-3)Gal(b1-4)GlcNAc(b1-2)Man(a1-3)[GlcNAc(b1-3)Gal(b1-4)GlcNAc(b1-3)Gal(b1-4)GlcNAc(b1-3)Gal(b1-4)GlcNAc(b1-2)Man(a1-6)]Man(b1-4)GlcNAc(b1-4)[Fuc(a1-6)]GlcNAc
Outline: as §1

[20] = biological target: GlcNAc(b1-3)Gal(b1-4)GlcNAc(b1-3)Gal(b1-4)GlcNAc(b1-3)Gal(b1-4)GlcNAc(b1-2)[GlcNAc(b1-3)Gal(b1-4)GlcNAc(b1-3)Gal(b1-4)GlcNAc(b1-3)Gal(b1-4)GlcNAc(b1-6)]Man(a1-6)[GlcNAc(b1-3)Gal(b1-4)GlcNAc(b1-3)Gal(b1-4)GlcNAc(b1-3)Gal(b1-4)GlcNAc(b1-2)Man(a1-3)]Man(b1-4)GlcNAc(b1-4)[Fuc(a1-6)]GlcNAc
Outline: as §1

B1: LysMD3 (Homo sapiens), Q7Z3D4 (protein)
chain: MAGRHQNRSFPLPGVQSSGQVHAFGNCSDSDILEEDAEVYELRSRGKEKVRRSTSRDRLDDIIVLTKDIQEGDTLNAIALQYCCTVADIKRVNNLISDQDFFALRSIKIPVKKFSSLTETLCPPKGRQTSRHSSVQYSSEQQEILPANDSLAYSDSAGSFLKEVDRDIEQIVKCTDNKRENLNEVVSALTAQQMRFEPDNKNTQRKDPYYGADWGIG
glycan array binding signal (z-score) [1]: 0.086 | glycan array binding signal (z-score) [2]: 0.587 | glycan array binding signal (z-score) [3]: 0.341 | glycan array binding signal (z-score) [4]: 1.97 | glycan array binding signal (z-score) [5]: 2.84 | glycan array binding signal (z-score) [6]: -0.081 | glycan array binding signal (z-score) (Fuc(a1-4)GlcNAc): 0.681 | glycan array binding signal (z-score) [7]: 0.873 | glycan array binding signal (z-score) (Gal(a1-4)GlcNAc): 0.113 | glycan array binding signal (z-score) (Gal(b1-3)Gal): 0.706 | glycan array binding signal (z-score) (Gal(b1-3)GlcNAc(b1-2)Man): 1.23 | glycan array binding signal (z-score) [8]: 2.15 | glycan array binding signal (z-score) [9]: -0.547 | glycan array binding signal (z-score) (Gal(b1-4)Glc): -0.555 | glycan array binding signal (z-score) [10]: -0.073 | glycan array binding signal (z-score) [11]: 0.375 | glycan array binding signal (z-score) (Gal3S(b1-4)GlcNAc): -0.699 | glycan array binding signal (z-score) [12]: 0.294 | glycan array binding signal (z-score) (GalNAc(a1-3)Gal): 0.335 | glycan array binding signal (z-score) (GalNAc(b1-3)GalNAc): 1.67 | glycan array binding signal (z-score) (GalNAc(b1-3)GlcNAc): 1.85 | glycan array binding signal (z-score) [13]: -0.424 | glycan array binding signal (z-score) [14]: 0.45 | glycan array binding signal (z-score) [15]: 1.5 | glycan array binding signal (z-score) (GlcNAc(b1-3)Gal(b1-4)Glc): 0.983 | glycan array binding signal (z-score) [16]: 1.83 | glycan array binding signal (z-score) [17]: 1.8 | glycan array binding signal (z-score) [18]: 1.87 | glycan array binding signal (z-score) [19]: 1.68 | glycan array binding signal (z-score) [20]: 2.41
